Here are results for 37 compounds from ChEMBL document CHEMBL4296182, “CO-ADD screening of NIH NCI Diversity Set V”.

For part of these data: Potency and affinity values are given separately.

In experiment [1] the test system is Staphylococcus aureus. Description: Antibacterial activity against Staphylococcus aureus MRSA ATCC 43300 (CO-ADD:GP_020); MIC in CAMBH media using NBS plates, by Resazurin F(560/590). It counts as functional. The conditions noted are these: Concentration 20 uM, ASSAY_TEST Inhibition of Bacterial Growth, detection method Resazurin, Fluorescence (ex560/em590), MEDIA CAMHB, plate type 384well, CORNING #3640, time 18 hr. Background: Alamar Blue is a resazurin reagent that responds to reducing activity.

Experiment [2] concerns Acinetobacter baumannii. Description: Antibacterial activity against Acinetobacter baumannii ATCC 19606 (CO-ADD:GN_034); MIC in CAMBH media using NBS plates, by Resazurin F(560/590). The format is functional. The settings on record: Concentration 20 uM, ASSAY_TEST Inhibition of Bacterial Growth, detection method Resazurin, Fluorescence (ex560/em590), MEDIA CAMHB, plate type 384well, CORNING #3640, time 18 hr.

Experiment [3] has as its system Escherichia coli. As to the kind of experiment: Antibacterial activity against Escherichia coli ATCC 25922 (CO-ADD:GN_001); MIC in CAMBH media using NBS plates, by Resazurin F(560/590). It counts as functional. The settings on record: Concentration 20 uM, ASSAY_TEST Inhibition of Bacterial Growth, detection method Resazurin, Fluorescence (ex560/em590), MEDIA CAMHB, plate type 384well, CORNING #3640, time 18 hr.

Experiment [4] has as its system Klebsiella pneumoniae. The conditions noted are these: Concentration 20 uM; ASSAY_TEST Inhibition of Bacterial Growth; detection method Absorption (OD600); MEDIA CAMHB; plate type 384well; NBS; CORNING #3640; time 18 hr.
Experiment [5] concerns Candida albicans. The settings on record: 20 µM.
The test system of experiment [6] is Cryptococcus neoformans. The conditions noted are these: Concentration 20 uM; ASSAY_TEST Inhibition of Fungal Growth; detection method Resazurin; Absorption (OD600-OD570); plate type 384well; NBS; CORNING #3640.

`CC(C)Oc1ccc(C(=O)O)cc1`: the Inhibition (usually the relative decrease from the control value, in per cent) was 3.26% in experiment [1]; -8.45% in experiment [2]; 5.58% in experiment [3]; 15.4% in experiment [4]; 24.9% in experiment [5]; -0.99% in experiment [6].

Turning to `Cc1cc(O)c2c(O)[nH]nc2n1`, the Inhibition in experiment [1] was 14.32%; in experiment [2], -13.07%; in experiment [3], 7.82%; in experiment [4], 1.49%; in experiment [5], -3.37%; in experiment [6] it was -5%.

On to `CCOC(=O)c1ccc2c(c1)NCc1cccc(OC)c1O2`, for which the Inhibition in experiment [1] is 4.26%; in experiment [2], -16.83%; in experiment [3], 9.22%; in experiment [4] it was 6.83%; in experiment [5], 9.96%; in experiment [6], -17.21%.

Regarding `N=C(N)Nc1ccc(NC(=N)N)cc1`, the Inhibition in experiment [1] is 18.17%; in experiment [2], -6.06%; in experiment [3], 9.96%; in experiment [4] it was 17.17%; in experiment [5], -1.51%; in experiment [6], -0.62%.

As for `Cc1cnc2c(N)cc(C)c(C)c2c1`, the Inhibition in experiment [1] was 23.12%; in experiment [2], -5.88%; in experiment [3] it was 9.48%; in experiment [4], 9.31%; in experiment [5] it was 23.1%; in experiment [6] it was -10.43%.

In the case of `O=C(Nc1ccc2ccccc2c1)c1ccc(Cl)cc1Cl`, the Inhibition is 8.36% in experiment [1]; -2.05% in experiment [2]; 3.67% in experiment [3]; -0.53% in experiment [4]; -0.67% in experiment [5]; -1.28% in experiment [6].

On to `C[C@H](CCC(=O)O)[C@H]1CC[C@@]2(C)[C@@H]3C(=O)C[C@H]4C(C)(C)[C@@H](O)CC[C@]4(C)[C@H]3C(=O)C[C@]12C`, for which the Inhibition in experiment [1] was 2.14%; in experiment [2] it was -2.92%; in experiment [3] it was -3.17%; in experiment [4], 11.41%; in experiment [5], -2.24%; in experiment [6], -2.42%.

Take `CCOP(=O)(OCC)/C(C#N)=C/c1ccc([N+](=O)[O-])cc1`: the Inhibition in experiment [1] was 10.14%; in experiment [2], 12.51%; in experiment [3], 3.05%; in experiment [4], 9.62%; in experiment [5], 0.88%; in experiment [6], -11.85%.

On to `O=C(O)c1cc2ccccc2cc1Nc1ccccc1`, for which the Inhibition in experiment [1] is 0.16%; in experiment [2], 5.64%; in experiment [3] it was -16.93%; in experiment [4] it was 8.83%; in experiment [5], 12.2%; in experiment [6], 17.2%.

Regarding `CSc1nc(C)cc(S)n1`, the Inhibition in experiment [1] was 0.72%; in experiment [2], -7.16%; in experiment [3] it was 3.46%; in experiment [4], 5.27%; in experiment [5] it was 18.9%; in experiment [6] it was -4.48%.

With `CC(C)N(Cc1ccccc1)S(=O)(=O)c1nc(C(C)(C)C)n[nH]1`, the Inhibition in experiment [1] is 14.24%; in experiment [2], 7.66%; in experiment [3] it was 0.73%; in experiment [4] it was 17.58%; in experiment [5] it was 0.76%; in experiment [6], -4.79%.

With `Brc1ccc(/N=N/c2ccc3ccccc3n2)cc1`, the Inhibition in experiment [1] was 10.21%; in experiment [2] it was 4.06%; in experiment [3] it was -16.68%; in experiment [4], 5.4%; in experiment [5], 5.16%; in experiment [6], 43.68%.

Regarding `COc1cc(NC(C)=O)c2ncccc2c1Br`, the Inhibition in experiment [1] was 8.44%; in experiment [2], -11.34%; in experiment [3], 10.55%; in experiment [4] it was 15.6%; in experiment [5], 6.33%; in experiment [6] it was -16.73%.

Regarding `CC(C)(C)N=C(S)NC(C)(C)C`, the Inhibition in experiment [1] was 10.55%; in experiment [2], -9.16%; in experiment [3], 4.33%; in experiment [4], 8.8%; in experiment [5], 1%; in experiment [6], -0.12%.

For the compound `CN(C)C(=O)OCC1COc2ccccc2O1` (configuration not stated), the Inhibition was 14.89% in experiment [1]; -13.85% in experiment [2]; 7.79% in experiment [3]; 12.42% in experiment [4]; -0.21% in experiment [5]; -9.62% in experiment [6].

Regarding `Cn1c(=O)c2nc(COc3ccc(C(C)(C)C)cc3)[nH]c2n(C)c1=O`, the Inhibition in experiment [1] is -1.06%; in experiment [2], -14.84%; in experiment [3], 1.91%; in experiment [4] it was 9.47%; in experiment [5], 3.68%; in experiment [6], -17.46%.

As to `C(COC1CC2CC1C1C2CC2OC21)OC1CC2CC1C1C2CC2OC21` (configuration not stated), the Inhibition in experiment [1] is 7.31%; in experiment [2], 15%; in experiment [3], 5.47%; in experiment [4], 11.14%; in experiment [5] it was -1.79%; in experiment [6], -10.71%.

With `CC(C)NC(=O)Nc1cccc(Cl)c1`, the Inhibition is 12.4% in experiment [1]; 7.15% in experiment [2]; 6.41% in experiment [3]; 8.52% in experiment [4]; -1.88% in experiment [5]; -9.01% in experiment [6].

As for `c1cncc(-c2nc3ccccc3s2)c1`, the Inhibition was -7.01% in experiment [1]; 4.56% in experiment [2]; -11.97% in experiment [3]; 2.37% in experiment [4]; 4.69% in experiment [5]; 25.76% in experiment [6].

For `C=C1S/C(=N\c2c(C)cccc2Cl)N(C(=O)c2sc3ccccc3c2Cl)C12CCCCC2`, the Inhibition in experiment [1] is 4.2%; in experiment [2], 0.82%; in experiment [3], -2.79%; in experiment [4], 4.92%; in experiment [5], 5.73%; in experiment [6], 0.57%.

For `Oc1ccnc2c(Cl)cccc12`, the Inhibition in experiment [1] is 7.28%; in experiment [2], 2.93%; in experiment [3], -8.1%; in experiment [4], 5.9%; in experiment [5], 3.54%; in experiment [6] it was 14.14%.

For `O=C(Nc1csnn1)c1csnn1`, the Inhibition is -7.63% in experiment [1]; -6.51% in experiment [2]; -0.35% in experiment [3]; -1.22% in experiment [4]; 2.96% in experiment [5]; 1.57% in experiment [6].

For the compound `CCC1(CC)C(=O)NC(=S)N=C1N`, the Inhibition in experiment [1] was 2.67%; in experiment [2], -4.28%; in experiment [3], 12.79%; in experiment [4], 14.22%; in experiment [5] it was 7.8%; in experiment [6], -2.67%.

On to `CC(=O)Nc1ccc(S(=O)(=O)N=S(C)C)cc1`, for which the Inhibition in experiment [1] was 11.09%; in experiment [2], 5.41%; in experiment [3], 5.54%; in experiment [4], 15.05%; in experiment [5], 3.87%; in experiment [6], -12.86%.

In the case of `Cc1ccc(S(=O)(=O)Oc2cc(N)c3c(n2)CCC3)cc1`, the Inhibition in experiment [1] is 2.13%; in experiment [2], -12.3%; in experiment [3] it was 7.8%; in experiment [4], 9.4%; in experiment [5], 1.38%; in experiment [6], -7.75%.

For `CC1=C(C#N)C(C)(C)C(C#N)=C(C)N1`, the Inhibition in experiment [1] was 13.81%; in experiment [2], -13.23%; in experiment [3], 8.21%; in experiment [4], 8.84%; in experiment [5], 0.55%; in experiment [6], -14.16%.

Regarding `O=C1OCC/C1=C\OCCCO/C=C1\CCOC1=O`, the Inhibition was -12.85% in experiment [1]; -4.57% in experiment [2]; -5.06% in experiment [3]; 8.79% in experiment [4]; -0.38% in experiment [5]; -11.43% in experiment [6].

Turning to `Nc1ccccc1SC1CC(=O)N(c2ccccc2Cl)C1=O` (configuration not stated), the Inhibition was -6.84% in experiment [1]; 10.38% in experiment [2]; -12.68% in experiment [3]; 6.14% in experiment [4]; 15% in experiment [5]; -0.17% in experiment [6].

Regarding `NC1=NC(c2ccc(Cl)cc2)N(c2ccc(S(N)(=O)=O)cc2)C(N)=N1` (configuration not stated), the Inhibition in experiment [1] is -8.08%; in experiment [2], 15.66%; in experiment [3], 1.13%; in experiment [4] it was 8.28%; in experiment [5], -0.99%; in experiment [6] it was -3.51%.

With `COc1ccc(Nc2cc(Cl)ccc2C(=O)O)cn1`, the Inhibition in experiment [1] is -1.71%; in experiment [2], 14.76%; in experiment [3], 0%; in experiment [4], 20.74%; in experiment [5], 22.9%; in experiment [6], -8%.

As for `CCCC1OC(c2cc3c(cc2Cl)OCO3)OCC1CC` (configuration not stated), the Inhibition in experiment [1] was 3.15%; in experiment [2], -17.34%; in experiment [3], 11.31%; in experiment [4], 6.46%; in experiment [5], 5.6%; in experiment [6] it was -15.5%.

Take `COC1=CC(C)C2CC3OC(O)CC4C(C)=C(OC)C(=O)C(C2(C)C1=O)C34C` (configuration not stated): the Inhibition in experiment [1] is 7.24%; in experiment [2], 8.28%; in experiment [3] it was -3.89%; in experiment [4], 9.99%; in experiment [5], 3.92%; in experiment [6], 7.39%.

On to `O=[N+]([O-])c1cc(-c2cccnc2)[nH]n1`, for which the Inhibition in experiment [1] was -4.13%; in experiment [2], -4.27%; in experiment [3], 2.34%; in experiment [4], 30.86%; in experiment [5], 1.12%; in experiment [6] it was -1.42%.

On to `COc1ccc2c(c1)CCN1C2CCN2C(=O)CCC21` (configuration not stated), for which the Inhibition in experiment [1] is -11.91%; in experiment [2] it was -4.71%; in experiment [3], -9.16%; in experiment [4], 7.62%; in experiment [5], 3.14%; in experiment [6] it was -4.03%.

`c1ccc2[nH]c(CCCCCc3nc4ccccc4[nH]3)nc2c1`: the Inhibition in experiment [1] was 5.94%; in experiment [2], 0.02%; in experiment [3] it was -19.74%; in experiment [4], 9.39%; in experiment [5] it was 4.8%; in experiment [6] it was 17.08%.

As for `CC(=O)Nc1c(C)cc(OCC(=O)O)cc1C`, the Inhibition was 2.34% in experiment [1]; -5.79% in experiment [2]; 3.28% in experiment [3]; 20.93% in experiment [4]; 1.74% in experiment [5]; -9.89% in experiment [6].

On to `Nc1ccc(Oc2ccc(N)c([N+](=O)[O-])c2)cc1[N+](=O)[O-]`, for which the Inhibition in experiment [1] was 19.29%; in experiment [2], -5.09%; in experiment [3], 4.4%; in experiment [4], 9.85%; in experiment [5], 10.1%; in experiment [6] it was -3.81%.
